Among the data in PubChem BioAssay AID686978 (National Center for Advancing Translational Sciences (NCATS), 2013) are Potency values, retold here.

In all, about 420,000 compounds went through this assay and about 64,000 (15%) were called active. Not shown: some 27% with an inconclusive outcome. Calls come from the whole dose curve; as a rule, active = well fitted inhibition curve with a large enough effect; inconclusive = small, poorly fitted or top-dose-only effect; inactive = flat fitted curve, though single readings scatter. Only a sample is shown. Entries that show only a call come without a potency. Peptide text beside a SMILES is read from it.
Potency is the fitted concentration of half-maximal effect.

The nature of the assay: qHTS for Inhibitors of human tyrosyl-DNA phosphodiesterase 1 (TDP1): qHTS in cells in absence of CPT. Note: nearly all actives have a fitted effect of over 55% in size. To be noted: DT40 Tdp1-/- hTDP1 cells, no CPT, ATP luminescence, 48 h; activity change, negative = growth inhibition: at 46.2 µM (top of the series). The essentials:
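Camptothecin absent (DMSO only). Human TDP1-complemented DT40 knockout cells, 400 cells/well, 37 °C for minimum 48 hr; ATP measured via CellTiter-Glo, 30 min dark incubation, luminescence.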
Background: In qHTS, concentration-response curves come from the screen itself.
`CC1(c2ccccc2)NC(=O)N(CC(=O)N2CC(=O)Nc3ccccc32)C1=O` (stereo not given): the Potency entry was “inactive”.

On to `O=C(Nc1cccc2cccnc12)c1cccc2c(Br)cccc12`, for which the Potency entry is “inactive”.

For the compound `COc1ccc2[nH]c(=O)c(CNc3ccc(C)c(C)c3)cc2c1`, the Potency is 8.2 µM (active).

For `CCOC(=O)C1CSC(CC(=O)Nc2ccc(OCC)cc2)C(=O)N1` (stereo not given), the Potency result is “inactive”.

As to `Fc1ccc2nc(N3CCCCC3)sc2c1`, the Potency entry is “inactive”.

Regarding `COC(=O)CNC(=O)C(CCSC)NC(C)=O` (stereo not given) (HELM PEPTIDE1{[ac].[CSCCC(N[*:1])C(=O)[*:2]].G.[CO[*:1]]}$$$$V2.0), the Potency entry is “inactive”.

As to `CCN(CC)S(=O)(=O)c1ccc2nc(COC(=O)c3n[nH]c4ccccc34)[nH]c2c1`, the Potency result is “inactive”.

`O=C(NCc1cccnc1)c1cn(-c2ccccc2)nc1-c1cccs1`: the Potency result was “inactive”.

Take `COc1ccc(CCNC(=O)c2cc3cccc4c3n2CC(C)S4)c(OC)c1OC` (stereo not given): the Potency was 11.6 µM (active).

With `O=c1[nH]cnc(O)c1C(c1ccc(F)cc1)c1c(O)nc[nH]c1=O`, the Potency entry was “inactive”.

`CCCCOc1ccc(NC(=O)[C@@H]2CCCN2C(=O)C2CCN(S(=O)(=O)c3ccc(C)cc3)CC2)cc1`: the Potency result was “inactive”.

Consider `O=C(/C=C/c1ccc(F)cc1)NCCNC(=O)/C=C/c1ccc(F)cc1`, for which the Potency entry was “inactive”.

For the compound `CC(=O)OCCN(CCCn1c(-c2ccncc2)nc2ccccc21)c1nc(-c2ccc(C)cc2)cs1`, the Potency result is “inactive”.

Regarding `Cc1ccc(S(=O)(=O)N2[C@@H](Cc3ccccc3)CO[C@H]2CC(=O)OCc2ccccc2)cc1`, the Potency is 23.1 µM (active).

With `N#C/C(=C1\CCCN1)c1nc(-c2ccccc2)cs1`, the Potency result is “inactive”.

In the case of `S=C1SCN(CCN2CCOCC2)CN1Cc1ccccc1`, the Potency is 3.16 µM (active).

For the compound `O=C(CSc1nn(-c2ccc(F)cc2)c(=S)s1)NC1CCS(=O)(=O)C1` (stereo not given), the Potency entry was “inactive”.

With `CCOC(=O)c1ccccc1NC(=O)c1nn(-c2ccc(OC)c(Cl)c2)c(=O)c2c1c1ccccc1n2C`, the Potency result was “inactive”.

For `COc1cc(OC)cc(C(=O)OCC(=O)Nc2ccc(F)cc2F)c1`, the Potency result is “inactive”.

As to `Cc1ccc(CCNC(=O)c2ccc(CS(=O)(=O)Cc3cccc(C)c3)o2)cc1`, the Potency was 18.4 µM (active).

`CCCCCCCCCCCCC(NC(C)=O)(C(=O)OCC)C(=O)OCC`: the Potency was 20.6 µM (active).

As to `O=C(COC(=O)c1ccc2c(c1)OCCO2)NCc1ccccc1`, the Potency result is “inactive”.

Turning to `CCCCCCNC(=O)O[C@H]1CN(C(=O)OC(C)C)N(C(=O)OC(C)C)[C@@H]2CN(S(=O)(=O)c3ccc(C)cc3)C[C@]12O`, the Potency is 16.4 µM (active).

Consider `CC(=O)c1c(C)[nH]c(C(=O)CN2C(=O)NC(C)(C)C2=O)c1C`, for which the Potency result was “inactive”.

On to `CCOCC(=O)Nc1cc(OC)c(Cl)cc1OC`, for which the Potency entry is “inactive”.

As for `CC1=CCC2C(=O)N(c3cccc(C(=O)NC(C)c4ccccc4)c3)C(=O)C2C1` (stereo not given), the Potency result was “inactive”.

Regarding `CC[C@H]1OC(=O)[C@H](C)[C@@H](O[C@H]2C[C@@](C)(OC)[C@@H](O)[C@H](C)O2)[C@H](C)[C@@H](O[C@@H]2O[C@H](C)C[C@H](N(C)C)[C@H]2O)[C@](C)(O)C[C@@H](C)[C@@H]2N[C@@H](COCCOC)O[C@H]([C@H]2C)[C@]1(C)O`, the Potency result was “inactive”.

On to `CC(Nc1ccccc1)c1cccnc1` (stereo not given), for which the Potency result is “inactive”.

As to `COC(=O)c1cc(NC(=O)c2nn(C)c(=O)c3ccccc23)cc(C(=O)OC)c1`, the Potency was 6.51 µM (active).

As for `CC1=Nn2c(nnc2-c2ccccc2)SC1`, the Potency result is “inactive”.

As to `O=C(CN1CCCCC1)Nc1ccccc1Cl`, the Potency entry is “inactive”.

For `CC1CCN(C(=O)c2ccc3c(=O)n4c(nc3c2)CCCCC4)CC1`, the Potency entry is “inactive”.

For the compound `CCOCCCNC(=O)Cc1cc(=O)[nH]c(=O)[nH]1`, the Potency entry was “inactive”.

`CN(C)S(=O)(=O)N1CCN(c2ccc([N+](=O)[O-])cc2)CC1`: the Potency entry is “inactive”.

On to `Cc1ccccc1C(=O)N1CCC(C(=O)Nc2ccc(S(=O)(=O)N(C)C(C)C)cc2)CC1`, for which the Potency was 20.6 µM (active).

Regarding `Nc1nc(CSc2nnnn2-c2ccccc2)nc(Nc2ccccc2)n1`, the Potency entry is “inactive”.

Take `O=C(Cc1csc(Nc2nc(=S)[nH]c3ccccc23)n1)NCCCN1CCN(c2cccc(Cl)c2)CC1`: the Potency was 9.2 µM (active).

For `Cc1ccc(N(C(=O)CNC(=O)c2ccco2)C(C(=O)NC2CCCC2)c2ccncc2)cc1` (stereo not given), the Potency result was “inactive”.

`COc1ccccc1CC(=O)NCCc1c[nH]c2ccccc12`: the Potency entry is “inactive”.

Take `Cc1ccc(F)c(NC(=O)CCOc2ccccc2C)c1`: the Potency entry is “inactive”.

As to `COc1ccc(C2CC(=O)Nc3sc(=N)c4c(N)c(C#N)c(N)nc4c32)cc1OC` (stereo not given), the Potency result was “inactive”.

For `COc1cc(NC(=O)COC(=O)c2ccc([N+](=O)[O-])s2)cc(OC)c1OC`, the Potency entry was “inactive”.

Take `CCOc1ccc(N2CC(C(=O)NCc3ccccn3)CC2=O)cc1` (stereo not given): the Potency result was “inactive”.

On to `CCOc1cc(/C=C(/C#N)c2ccc(Cl)cc2)cc(Cl)c1OCC(=O)O`, for which the Potency entry was “inactive”.

With `COc1ccccc1N1CCN(CC(=O)NC(=O)NCc2ccco2)CC1`, the Potency entry is “inactive”.

As to `CCOC(=O)N1CCN(C(=O)C2CCN(c3ncnc4c3sc3cccc(F)c34)CC2)CC1`, the Potency was 5.8 µM (active).

On to `O=C(NCc1ccccc1)[C@@H]1CSC2c3ccccc3C(=O)N21` (stereo not given in full), for which the Potency result is “inactive”.

`O=C(NCCc1cccc(F)c1)C1CC(O)CN1C(=O)Nc1ccccc1` (stereo not given): the Potency entry was “inactive”.

As for `COc1ccc(CCNS(=O)(=O)c2cc3c(cc2C)NC(=O)CO3)cc1OC`, the Potency result is “inactive”.

As to `C=CCn1c(N)cc(=O)nc1SCC(=O)Nc1cccc2ccccc12`, the Potency result was “inactive”.

Turning to `OC(CNCc1ccc2c(c1)OCO2)COc1ccccc1` (stereo not given), the Potency result is “inactive”.

As to `COc1ccc(CCn2c(=N)c(C(=O)NCC3CCCO3)cc3c(=O)n4cccc(C)c4nc32)cc1OC` (stereo not given), the Potency was 0.517 µM (active).

With `COc1ccc(Sc2ccc(NC(=O)c3cccc(Cl)c3)cc2C#N)cc1`, the Potency was 23.1 µM (active).

As to `CCOc1ccc(C2c3[nH]c4ccccc4c3CCN2Cc2cccn2-c2ncccn2)cc1` (stereo not given), the Potency was 13 µM (active).

Regarding `CCN(CCN(C)C)C(=O)c1ccc2nc(C)c(N(C)C(=O)CCc3ccccc3)n2c1`, the Potency entry was “inactive”.

As for `Cc1ccc(C)c(Nc2nnc(-c3ccc(C)c(S(=O)(=O)N4CCCCC4)c3)c3ccccc23)c1`, the Potency is 9.2 µM (active).

Turning to `C=CCN(CC=C)C(=O)COC(=O)c1n[nH]c2ccccc12`, the Potency result was “inactive”.

As for `O=C(C1CCCO1)N1CCN(S(=O)(=O)c2ccc(Br)cc2)CC1` (stereo not given), the Potency result was “inactive”.

As for `CC/C=C/C(=O)N1CC2(CC(c3cccc(NC(=O)CC)c3)=NO2)C[C@H]1C(N)=O` (stereo not given in full), the Potency result is “inactive”.

Turning to `CCCCc1c(O)nc2n(c1=O)CCS2`, the Potency result is “inactive”.

For the compound `COc1ccc(CCNC(=O)CCCCn2c(=O)[nH]c3ccccc3c2=O)cc1OC`, the Potency entry is “inactive”.

For the compound `CCCCN1C(=O)C(CC(=O)NCc2cccs2)CC(C(=O)N2CCOCC2)=C1C` (stereo not given), the Potency entry is “inactive”.

For `CCOC(=O)CNC(=O)c1cc2c(=O)n3cccc(C)c3nc2s1`, the Potency entry was “inactive”.

As for `COc1cc(SC)ccc1C(=O)NNC(=O)C1COc2ccccc2O1` (stereo not given), the Potency entry is “inactive”.

On to `O=S(=O)(/C=C/c1ccccc1)NCCc1ccccn1`, for which the Potency entry was “inactive”.
